The whole screen tested about 300,000 compounds, of which about 37,000 (12%) were called active. Only a selection was taken, and actives are over-represented in it overall. A number with no mark means an inactive call. No stated cut-off is given here; in the data, active means max response mostly above about 13% (no sharp cut-off); inactive means mostly below about 14%.

This assay can be described thus: Cycloheximide Counterscreen for Small Molecule Inhibitors of Shiga Toxin. Further: read at 38.3 µM for the half of the compounds with a filed dose; 0% is about no effect. The following applies: cell reporter, cycloheximide protein synthesis inhibition counterscreen; active compounds read high. In general terms: The purpose of a counterscreen is to sort out artefacts and off-target activity.
Turning to `COc1ccccc1NC(=O)COc1ccc(C(=O)OCC(=O)N(C(C)C)C(C)C)cc1OC`, the max response was -3.62%. With `COc1ccccc1CC(=O)Nc1ccc([N+](=O)[O-])cc1OC`, the max response is -1.19%. Regarding `CC(C)CNC(=S)Nc1ccc(F)cc1`, the max response is -3.91%. Under `O=C1CCC(CCC(=O)N2CCCC(C(=O)c3ccc(Cl)cc3)C2)=NN1` (configuration not stated) stands 8.2%; under `C/C(=N\NC(=O)c1ccccc1C)c1ccc(N2CCOCC2)cc1`, 18.1% (active). `O=C(CSc1n[nH]c(-c2cccnc2)n1)Nc1ccc(Cl)cc1`: the max response is 1.65%. As for `COc1cccc(NC(=O)Cc2ccc(C)cc2)c1`, the max response is 27.5% (active).

Consider `COCC1CCN(C(=O)C2CCC(=O)N(Cc3cccc(C(F)(F)F)c3)C2)CC1` (configuration not stated), for which the max response was 29.7% (active).

In the case of `O=C(N/N=C/c1ccc(O)cc1)/C(=C/c1ccc([N+](=O)[O-])cc1)NC(=O)c1ccccc1`, the max response was 5.92%. As for `Cc1c(NC(=S)NCc2ccc(F)cc2)cccc1[N+](=O)[O-]`, the max response was -2.87%.

On to `CCOC(=O)c1ccc(NC(=O)Cc2cccs2)cc1`, for which the max response is 33% (active).

Take `Cc1ccc(NC(=O)c2ccccn2)cc1S(=O)(=O)N1CCOCC1`: the max response is 2.74%. Take `CCCc1cc(=O)oc2c(C)c(OCC(=O)NCc3ccccn3)ccc12`: the max response was -0.405%. As to `O=C(CN1CCN(CC(=O)Nc2ccc3c(c2)OCO3)CC1)Nc1ccc(F)cc1`, the max response is -2.15%. As to `O=[N+]([O-])c1ccccc1SNc1ccccn1`, the max response is 0.9%. `Cc1ccc(C)c(NC(=S)NNC(=O)c2csc(C)c2)c1`: the max response is 10.1%.

Consider `COc1cc(/C=N/Nc2nn3cnnc3c3ccccc23)cc(OC)c1OC`, for which the max response is 17.3%. `COc1ccc(C2CC(c3cccs3)=Nc3ccccc3S2)cc1OC` (configuration not stated): the max response is 30.8% (active). Under `CCOC(OCC)c1ccc(/C=C\c2nccc(N)n2)cc1` stands 38.5% (active); under `O=C(c1ccc(-c2ccccc2)cc1)C1CCCN(C(=O)c2cncs2)C1` (configuration not stated), -0.779%. As for `CCCOc1ccc(Cc2c(O)nc(SC)[nH]c2=O)cc1C`, the figure is 1.31%; as for `COCCCNC(=S)N1CCCC(c2nc3cc(C)c(C)cc3[nH]2)C1` (configuration not stated), 13.5%. Consider `O=C(NCc1cccc(Cl)c1)C1CCN(c2nnc(N3CCCC3=O)s2)CC1`, for which the max response is -2.64%. For the molecule `COc1cc(NC(=O)c2ccccc2NS(=O)(=O)c2ccc(Cl)s2)cc(OC)c1`, the max response is 7.35%. For the molecule `Cc1ccc(C(=O)Nc2nc(N)n(-c3ccccc3)n2)cc1`, the max response is 20.3% (active).

As to `Cc1ccc(-n2c(SCC(=O)Nc3ccc4c(c3)OCO4)nnc2-c2ccoc2C)cc1`, the max response was -6.42%. For the molecule `N#CC1=C(N)Oc2c(c(=O)oc3ccccc23)C1c1ccccc1OC(=O)c1cccs1` (configuration not stated), the max response was 1.47%. Take `C=CCn1c(CNC(=O)c2ccco2)nnc1SCC(=O)c1ccc(OC)cc1`: the max response is 0.446%.

Take `C=CCNC(=O)c1csc(-c2ccccc2)n1`: the max response is 28.5% (active). Turning to `CNC(=O)/C(=C\C=C\c1ccccc1)NC(=O)c1ccc([N+](=O)[O-])cc1`, the max response was -1.68%.

As to `COc1ccc(NC(=O)c2ccco2)cc1NC(=O)c1ccc(C#N)cc1F`, the max response was 1.08%. `CC(C)C(NS(=O)(=O)c1ccc(-c2ccc(Br)cc2)cc1)C(=O)O` (configuration not stated): the max response was 7.4%.
